These are literature values, as cited in PubChem BioAssay AID977611.

The data set in a line: PubChem AID 977611. The following applies: PDB protein-ligand complexes, literature Kd.

In all, about 3,900 compounds went through this assay and about 3,900 (100%) were called active. No cut-off is given here; in the data, nearly all actives have Kd up to about 4200 µM. So high a share suggests a set chosen from earlier hits. Some of the results follow. Numbered stars: 1 amine (or outer) side, 2 acyl side, 3 side chain; on linkers, the order of the positions; unused ones are H or OH. Starred links: 1 amine or outer side, 2 acyl side, 3 side chain; linkers in the order of their positions; H or OH if unused. Where a SMILES comes first, the peptide text is derived from it. Non-standard residues stand in square brackets, D forms with d. Square brackets hold non-standard residues; d marks the D form. Residues, ends and D or L forms follow the SMILES beside them. Peptide text beside a SMILES is read from it. [ ]: non-standard residue; d: D form. X1 = O=C([C@H](Cc1ccc(O[P+](O)(O)O)cc1)N[*:1])[*:2]; Orn(CH(NH2)2) = NC(N)NCCC[C@H](N)C(=O)O; Pro(4,5-dehydro) = O=C(O)[C@@H]1CC=CN1

Take `CSCC[C@H](NC(=O)[C@@H]1CCCN1C(=O)[C@H](CC(N)=O)NC(=O)[C@@H]1CCCN1C(=O)[C@H](Cc1cnc[nH]1)NC(=O)[C@@H](N)CC(C)C)C(=O)N[C@@H](Cc1ccc(O[P+](O)(O)O)cc1)C(=O)N[C@@H](C)C(=O)N[C@@H](CCCNC(N)N)C(=O)O` (H-LHPNPM[X1]A[Orn(CH(NH2)2)]-OH): the equilibrium dissociation constant (Kd) (protein: Protein Dok7(PH-PTB), PDB entry 3ml4) was 4700 nM (active).
Turning to `C[C@H](N)C(=O)N[C@@H](CS)C(=O)N[C@@H](CO[P+](O)(O)O)C(=O)N1CCC[C@H]1C(=O)N[C@@H](CCC(N)=O)C(=O)N[C@@H](Cc1ccccc1)C(=O)NCC(=O)O`, the Kd (protein: Breast cancer type 1 susceptibility protein, PDB entry 4igk) is 28200 nM (active).
In the case of `CC[C@H](C)[C@H](NC(=O)[C@H](CCCNC(N)N)NC(=O)[C@H](CC(N)=O)NC(=O)[C@H](Cc1ccccc1)NC(=O)[C@@H](NC(=O)[C@@H]1CCCN1C(=O)[C@H](CC(C)C)NC(=O)[C@H](CCCNC(N)N)NC(=O)[C@@H](N)CCCNC(N)N)[C@@H](C)CC)C(=O)N[C@@H](CO)C(=O)N[C@H](C(=O)N[C@@H](CO)C(=O)O)C(C)C` (H-[Orn(CH(NH2)2)][Orn(CH(NH2)2)]LPIFN[Orn(CH(NH2)2)]ISVS-OH), the Kd (protein: CCR4-NOT transcription complex subunit 1, PDB entry 4j8s) is 2000 nM (active).
For the compound `NC(N)NCCC[C@H](N)C(=O)N[C@@H](CO)C(=O)N[C@@H](Cc1ccccc1)C(=O)N[C@@H](CO[P+](O)(O)O)C(=O)N[C@@H](CCC(=O)O)C(=O)N1CCC[C@H]1C(=O)N[C@@H](Cc1ccccc1)C(=O)NCC(=O)O`, for the setting “protein: 14-3-3 protein epsilon, PDB entry 3ual”, the Kd was 1550 nM (active).
As for `CC(C)C[C@H](NC(=O)CNC(=O)[C@H](CC(N)=O)NC(=O)[C@@H](N)Cc1ccccc1)C(=O)N[C@H](C(=O)N[C@@H](CO[P+](O)(O)O)C(=O)N1CCC[C@H]1C(=O)N[C@@H](CCC(N)=O)C(=O)N[C@@H](CCCNC(N)N)C(=O)N[C@@H](CO[P+](O)(O)O)C(=O)O)[C@@H](C)O`, the Kd (protein: Saccharomyces cerevisiae Skp1 and Cdc4 (263-744), PDB entry 3v7d) is 410 nM (active).
Regarding `C[C@H](NC(=O)[C@H](CCC(=O)O)NC(=O)[C@@H]1CCCN1C(=O)[C@H](Cc1ccccc1)NC(=O)[C@@H](NC(=O)[C@@H]1CCCN1C(=O)[C@H](CO[P+](O)(O)O)NC(=O)[C@H](CCC(N)=O)NC(=O)[C@@H]1CCCN1)[C@@H](C)O)C(=O)NCC(=O)O`, for the setting “protein: Breast cancer type 1 susceptibility protein(BRCA1), PDB entry 3coj”, the Kd is 5200 nM (active).
Take `CC(C)[C@H](NC(=O)[C@@H]1CCCN1C(=O)[C@H](CO[P+](O)(O)O)NC(=O)[C@@H](N)CCCNC(N)N)C(=O)N[C@@H](Cc1ccccc1)C(=O)N[C@@H](CO)C(=O)O`: the Kd (protein: Breast cancer type 1 susceptibility protein, PDB entry 4ifi) was 3340 nM (active).
Take `CC(C)C[C@H](NC(=O)[C@H](CCCNC(N)N)NC(=O)[C@H](Cc1ccccc1)NC(=O)[C@@H](N)CC(C)C)C(=O)N[C@@H](CCCNC(N)N)C(=O)N[C@@H](Cc1c[nH]cn1)C(=O)N[C@@H](Cc1ccccc1)C(=O)N1CCC[C@H]1C(=O)N[C@@H](CS)C(=O)NCC(=O)N[C@@H](CC(N)=O)C(=O)N[C@H](C(=O)N[C@@H](CC(N)=O)C(=O)N[C@@H](Cc1ccc(O)cc1)C(=O)NCC(=O)N[C@@H](Cc1ccc(O)cc1)C(=O)N[C@@H](CCC(N)=O)C(=O)N[C@@H](CCC(N)=O)C(=O)N[C@@H](CCC(N)=O)C(=O)O)C(C)C` (HELM PEPTIDE1{L.F.[NC(N)NCCC[C@H](N[*:1])C(=O)[*:2]].L.[NC(N)NCCC[C@H](N[*:1])C(=O)[*:2]].H.F.P.C.G.N.V.N.Y.G.Y.Q.Q.Q}$$$$V2.0): under “protein: PTB domain of SNT-2, PDB entry 2kup”, the Kd is 200 nM (active).
In the case of `CC(C)C[C@H](NC(=O)[C@H](CC(C)C)NC(=O)[C@H](CCC(=O)O)NC(=O)[C@@H]1CC=CN1C(=O)[C@H](C)NC(=O)[C@@H]1CCCN1)C(=O)NCC(=O)O` (H-PA[Pro(4,5-dehydro)]ELLG-OH), the Kd (protein: anti-hinge rabbit antibody 2095-2, PDB entry 4o4y) is 15.5 nM (active).
On to `CC[C@H](C)[C@H](NC(=O)[C@@H](NC(=O)[C@@H](N)CC(C)C)C(C)C)C(=O)N[C@@H](C)C(=O)NCC(=O)N[C@@H](CC(N)=O)C(=O)N1CCC[C@H]1C(=O)N[C@@H](C)C(=O)N[C@@H](Cc1ccc(O[P+](O)(O)O)cc1)C(=O)N[C@@H](CCCNC(N)N)C(=O)N[C@@H](CO)C(=O)O` (H-LVIAGNPA[X1][Orn(CH(NH2)2)]S-OH), for which the Kd (protein: PTB domain of insulin receptor substrate-1(IRS-1), PDB entry 1irs) is 6000 nM (active).
With `CC(C)C[C@H](NC(=O)[C@H](CC(N)=O)NC(=O)[C@H](Cc1ccccc1)NC(=O)[C@@H](N)CO)C(=O)N[C@@H](C)C(=O)N1CCC[C@H]1C(=O)N[C@@H](CC(C)C)C(=O)NCC(=O)N[C@@H](CCCNC(N)N)C(=O)N[C@@H](CCCNC(N)N)C(=O)N[C@@H](CCCNC(N)N)C(=O)N[C@H](C(=O)N[C@@H](CCC(N)=O)C(=O)N[C@@H](CO)C(=O)N[C@@H](CCC(N)=O)C(=O)O)C(C)C` (H-SFNLAPLG[Orn(CH(NH2)2)][Orn(CH(NH2)2)][Orn(CH(NH2)2)]VQSQ-OH), the Kd (protein: Telomeric repeat-binding factor 2(TRF2 TRFH domain), PDB entry 3bu8) is 120 nM (active).
As for `C[C@H]1O[C@H](O[C@H]2[C@H](O)[C@@H](O)[C@@H](O[C@H]3[C@H](O)[C@@H](O)[C@@H](O)O[C@@H]3CO)O[C@@H]2CO)[C@H](O)[C@@H](O)[C@@H]1N[C@H]1CC(CO)[C@@H](O)[C@H](O)[C@H]1O` (stereo not given in full), the Kd (protein: Carbohydrate ABC transporter substrate-binding protein, CUT1 family (TC 3.A.1.1.-) EUR_01830, PDB entry 4uac) is 288 nM (active).
In the case of `O=C1O[C@H](CO)[C@@H](O[C@@H]2O[C@H](CO)[C@@H](O)[C@H](O)[C@@H]2O)[C@H](O)[C@@H]1O`, the Kd (protein: ABC transporter substrate-binding protein MnBP3, PDB entry 4pft) is 2.3 nM (active).
As for `OC[C@H]1O[C@H](O[C@H]2[C@H](O)[C@@H](O)[C@@H](O[C@H]3[C@H](O)[C@@H](O)[C@@H](O[C@H]4[C@H](O)[C@@H](O)[C@@H](O)O[C@@H]4CO)O[C@@H]3CO)O[C@@H]2CO)[C@H](O)[C@@H](O)[C@@H]1O`, under “protein: Outer membrane protein SusF, PDB entry 4fe9”, the Kd is 990000 nM (active).
Take `C[C@@H]1O[C@@H](O)[C@H](O)[C@H](O)[C@H]1O[C@H]1O[C@H](CO)[C@@H](O)[C@H](O[C@H]2O[C@H](C)[C@@H](O)C[C@H]2O)[C@@H]1O[C@H]1O[C@H](CO)[C@H](O)[C@H](O[C@@H]2O[C@@H](C)[C@H](O[C@H]3O[C@H](CO)[C@@H](O)[C@H](O[C@H]4O[C@H](C)[C@@H](O)C[C@H]4O)[C@@H]3O[C@H]3O[C@H](CO)[C@H](O)[C@H](O)[C@H]3O)[C@@H](O)[C@H]2O)[C@H]1O`: the Kd (protein: Bifunctional tail protein, PDB entry 3th0) was 75800 nM (active).
